High-throughput results deposited in PubChem BioAssay by National Center for Advancing Translational Sciences (NCATS).
KB-3-1 cytotox = kills parental KB-3-1 adenocarcinoma cells; AID 1347075; 400,000 tested, 1.4% active; Potency, µM (doses to about 46.1 µM), usual class: cytotoxic; KB-3-1 viability, CellTiter-Glo ATP luminescence, 72 h; note: % is set by controls: 0 for no effect and ±100 for the full control effect; nearly all actives have a fitted effect of over 60% in size
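Cells are dispensed, compounds pinned in, plates held at 37 °C for 72 h, then CellTiter-Glo is added and luminescence read after 10 minutes. Cell line: parental KB-3-1 in phenol-red-free DMEM, 10% FBS.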
SW480 rerep = inducers of DNA re-replication in SW480 colon cancer cells. SW480 DNA re-replication, Hoechst DNA content imaging, 48 h. 340,000 tested, 1.8% active. Potency, µM (top dose mostly 46.1 µM), without a hit: at the top dose re-replication activation, usual class: activators; note: % of control where 0% means no effect; nearly all actives have a fitted effect of over 55% in size
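Cells (250 per well) received 23 nL compound or DMSO by pin tool and were kept 48 hr at 37 C, 5% CO2. Nuclei were then stained with Hoechst for 40 min and scanned for DNA content.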
KB-V1 MDR tox = KB-V1 MDR subline cytotoxicity. 400,000 tested, 3.4% active. Potency, µM (top dose mostly 46.1 µM), actives largely listed as cytotoxic. KB-V1 MDR cells viability, CellTiter-Glo, 72 h; note: % is set by controls: 0 for no effect and ±100 for the full control effect; nearly all actives have a fitted effect of over 60% in size
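KB-V1, DMEM (no phenol red) + 10% FBS; cpd pin-transferred, titration series; 72 h, 37 degrees C; CellTiter-Glo, luminescence. Data normalized, curve-fit.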
MCF10A rereplic = inducers of DNA re-replication in MCF 10A breast cells | 350,000 tested, 2.9% active | MCF 10A DNA re-replication, Hoechst nuclear intensity, 48 h | Potency, µM (highest dose often 46.1 µM), for the others: at the top dose activity, positive = re-replication, actives largely listed as activators; note: % of control where 0% means no effect; nearly all actives have a fitted effect of over 50% in size
ELG1 repair inh = blocks ELG1-dependent DNA repair in HEK293T cells. 330,000 tested, 2.3% active. Potency, µM (titrated, usually from 46.1 µM), for inactives: top-dose activity change, negative = inhibition, most hits filed as inhibitors. AID 504467. HEK293T ELG1-luciferase reporter, luminescence, 16 h; DNA damage induced by 5-fluorouridine; note: % is set by controls: 0 for no effect and ±100 for the full control effect; nearly all actives have a fitted effect of over 55% in size
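In this reporter screen, reduction of luminescence relative to DMSO vehicle indicated activity. Compounds and 5-fluorouridine were added together to 2,000 cells per well, incubated for 16 hr at 37 °C, then developed with ONE-Glo.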
* marks the source's active call; other numbers are inactive results; i = inactive; ? = inconclusive; · = not tested or not shown; ! = a repeat was not active; [ ] = remark or other dose. A selection: hits, their analogues and other compounds. The true share with any hit is near 8.1%. Calls come from the whole dose curve; as a rule, active = well fitted curve in the direction sought with a large enough effect; inconclusive = small, poorly fitted or top-dose-only effect, or another doubt; inactive = no such curve, though single readings can be large; an effect the other way counts as inactive or inconclusive. Potency is the fitted concentration of half-maximal effect.

SMILES	KB-3-1 cytotox	SW480 rerep	KB-V1 MDR tox	MCF10A rereplic	ELG1 repair inh
COc1cc(C(=O)OCC(=O)N2CCCCCC2)c([N+](=O)[O-])cc1OC	i	-9%	?	-2%	-7%
Cn1c(SCC(=O)NCC2CCCO2)nc2c([nH]c3ccccc32)c1=O (stereo not given)	i	-4%	?	3%	?
CCN(CC)S(=O)(=O)c1ccc(NC(=O)c2ccc(CN3CCOCC3)cc2)cc1	3.3µM*	1%	?	0%	?
COc1ccc(-n2nc3ccc(N)cc3n2)cc1Cl	i	21µM*	i	?	?
COc1ccc(-c2csc(N3CCN(c4cc(C)nc5ccccc45)CC3)n2)cc1OC	i	?	16µM*	24%	8.2µM*
COC(=O)C1=CN(CCCN2CCCC2=O)C=C(C(=O)OC)C1c1ccccc1C(F)(F)F	i	18µM*	i	13µM*	?
CC(C)(C)CNC(=O)c1cccc2c1C(=O)c1ccc(N3CCCC3)cc1S2(=O)=O	i	-2%	i	11%	16µM*
O=C(Nc1cc(S(=O)(=O)N2CCOCC2)ccc1N1CCCCC1)c1ccc(Cl)cc1	i	11%	i	7%	-12%
COc1ccc(CN2CCN(C(=O)CC(C)C)CC2)cc1OC	i	0%	i	0%	10%
C[C@@H]1CN([C@@H](C)CO)C(=O)CCCn2nncc2CO[C@H]1CN(C)Cc1ccc2cccnc2c1	i	·	i	·	·
COc1ccc(N2CCN(C(=O)c3ccc(CNS(=O)(=O)c4ccc(C)cc4)cc3)CC2)cc1	i	-8%	i	?	-13%
COc1cc(C2CC(=O)C3=C(C2)Nc2ncnn2C3c2cccs2)cc(OC)c1OC (stereo not given)	i	-20%	i	6%	2%
C=CCn1c(NC(=O)CC)c(C(=O)OCC)sc1=S	i	-3%	i	1%	-1%
CCc1nc2oc3ccccc3c(=O)c2c(=O)n1-c1ccccc1	i	6%	15µM*	-4%	?
CN(C)c1ccc(NC(=S)NC23CC4CC(CC(C4)C2)C3)cc1	i	25%	i	11%	?
CCOC(=O)c1ccc(-c2ccc(/C=C(\C#N)C(=O)NCC3CCCO3)o2)cc1 (stereo not given)	i	5%	16µM*	14%	-20%
O=C(NCCN1CCCCC1)c1cccc2c1C(=O)c1ccc(N3CCCC3)cc1S2(=O)=O	i	-3%	i	3%	?
Cc1ccc(NC(=O)c2ccccc2F)cc1S(=O)(=O)N1CCCCCC1	i	1%	?	-1%	?
CCCn1c2ccccc2c2nnc(SC(CC)C(=O)Nc3cc(C)on3)nc21 (stereo not given)	i	3%	i	7%	23µM*
COc1cccc(CNc2nc3cc(-c4ccc(C)cc4)sc3c(=O)n2C)c1OC	?	·	12µM*	·	·
COc1ccc(OCC(=O)OC(C)CN2CCCCC2)cc1 (stereo not given)	i	-92%	i	1%	0%
Cc1c(N=C/C=C/c2ccccc2)cnn1C	i	0%	i	1%	?
c1ccc(C[n+]2csc3ccccc32)cc1	i	?	i	23µM*	22%
CC1(C)Cc2c(C#N)c(NCCc3ccccc3)nc(-c3ccco3)c2CO1	?	6.5µM*	?	15µM*	0%
COc1ccccc1N1CCN(S(=O)(=O)c2ccc(F)cc2)CC1	i	0%	13µM*	0%	-2%
SMILES	KB-3-1 cytotox	SW480 rerep	KB-V1 MDR tox	MCF10A rereplic	ELG1 repair inh
CCN1CC2=C(OC(N)=C(C#N)C2c2ccccc2)/C(=C\c2ccccc2)C1 (stereo not given)	?	?	i	23µM*	?
COc1ccc(NC2CS(=O)(=O)CC2NCc2ccco2)cc1 (stereo not given)	i	-1%[9.22 µM]	i	-3%	-1%
Cc1ccc(CN2C(=O)c3oc4ccc(C)cc4c(=O)c3C2c2ccc(O)cc2)cc1 (stereo not given)	i	·	?	·	·
CCc1nnc(NC(=O)[C@@H](NC(=O)c2ccc(C(C)(C)C)cc2)C(C)C)s1	i	1%	i	4%	-10%
Cc1ccc(N2C(=O)CC(N(O)C3CC(=O)N(c4ccc(C)cc4)C3=O)C2=O)cc1 (stereo not given)	i	0%	i	4%	5%
O=S(=O)(Nc1cccc(C(F)(F)F)c1)c1ccc(NS(=O)(=O)c2ccc3c(c2)OCCO3)cc1	i	·	i	·	·
COc1ccccc1NC(=O)CSc1nnc(-c2ccco2)o1	i	-3%	i	-3%	29%
CCN1C(=O)[C@H]2[C@@H](c3ccc(-c4ccc(Cl)c(Cl)c4)c(OC)c3)N3CCCC[C@@]3(C(=O)OC)[C@H]2C1=O	21µM*	29%	?	26%	-19%
O=C(Oc1c(CN2CCOCC2)cc(Cl)c2cccnc12)c1ccccc1Cl	?	17%	?	?	12µM*
C/C(=N/NC(=O)c1ccncc1)c1cc2ccc(O)cc2oc1=O	i	61%	i	?	-2%
COc1ccc2c(c1)CC(C(=O)Nc1cccc(C)c1C)CO2 (stereo not given)	i	·	i	·	·
COc1ccc(-c2nn(-c3ccccc3)cc2/C=C/C(=O)NCCCn2ccnc2)cc1OC	i	?	i	?	16µM*
CCOc1ccc(-n2c(C)nc3cc(C(=O)NCc4ccc5c(c4)OCO5)ccc32)cc1	?	2%	13µM*	18%	-1%
COc1ccc2nc(Nc3nc(C)c(C(C)=O)s3)sc2c1	i	16µM*	18µM*	?	?
CCOC(=O)C1(Cc2cccc(OC)c2)CCN(C2CCOCC2)CC1	i	7%	i	14%	?
Clc1ccc(-c2cn3c(n2)-c2ccccc2C3)cc1Cl	i	-2%	15µM*	-2%	?
O=C(c1cn(-c2ccccc2)nc1-c1cccnc1)N1CCCC(C(F)(F)F)C1 (stereo not given)	i	0%	?	1%	3%
O=C(Nc1cc(S(=O)(=O)N2CCCC2)ccc1Cl)c1cc(F)c(F)c(F)c1F	i	24%	i	?	?
C/C(=N\NC(=O)c1cc2c(s1)CCC(C)C2)c1ccncc1 (stereo not given)	?	-4%	?	15µM*	18%
CCCOC(=O)N[C@@H]1C(=O)N2C(C(=O)OCCC)=C(C)CS[C@H]12	16µM*!	49%	?	16%	-15%
Cc1ccc(C(=O)NCCn2c(N)c(C#N)c3nc4ccccc4nc32)cc1	?	21µM*	i	?	-2%
Cc1ccccc1C(=O)Nc1ccc2c(C#N)c3nc4ccccc4nc3n2c1	i	-6%	i	6%	18µM*
Cc1cccc(NC(=O)CN2CCc3cc4c(cc3C2C)OCCCO4)c1 (stereo not given)	i	?	i	13%	21µM*
